# Where “and” joins values, the source holds several entries; their conditions need not be identical. Equal entries are not always repeated. Calls of active or inactive are those of the source. The calls were made as follows: active = hit-call score of the fitted dose curve at least 0.9, where 1 is the maximum; inactive = score below 0.9.
# Read-out: Plasminogen activator inhibitor-1 (PAI1), SERPINE1 (gene 5054)
# Assay: BSK_hDFCGF_PAI1: BioMAP Diversity Plus: hDFCGF Assay for Plasminogen activator inhibitor-1 (PAI1) Biomarker Activity (AID 2283066)
# Details: primary human foreskin fibroblasts; actives raise or lower the signal
# Method: BSK_hDFCGF is a cell-based, multiplexed-readout assay that uses foreskin fibroblast, a human skin primary cell, with measurements taken at 24 hours after chemical dosing in a 96-well plate.BSK_hDFCGF_PAI1 is an assay component measured in the BSK_hDFCGF assay. It measures PAI-1 antibody related to regulation of gene expression using ELISA technology.Data from the assay component BSK_hDFCGF_PAI1 was analyzed into 1 assay endpoint. This assay endpoint, BSK_hDFCGF_PAI1, was analyzed with bidirectional fitting relative to DMSO as the negative control and baseline of activity. Using a type of binding reporter, gain or loss-of-signal activity can be used to understand changes in the signaling as they relate to the gene SERPINE1. Furthermore, this assay endpoint can be referred to as a primary readout, because this assay has produced multiple assay endpoints where this one serves a signaling function. To generalize the intended target to other relatable targets, this assay endpoint is annotated to the cytokine intended target family, where the subfamily is plasmogen activator inhibitor.
# The levels of cell surface (or secreted, indicated by the prefix "s") biomarker endpoints were measured by ELISA. Overt cytotoxicity to cells in confluent adherent cultures (all systems other than the BT system) was assessed by measuring total protein levels using sulforhodamine B (SRB) staining in parallel cultures at the time of biomarker measurements, indicated as SRB endpoints. For proliferation assays for adherent cell types, individual cell types are cultured at sub-confluence and relative cell numbers quantified by SRB staining at time points optimized for each system (48 h: 3C and CASM3C systems; 72 h: BT and HDF3CGF systems; 96 h: SAg system). SRB was performed by staining cells with 0.1% SRB after fixation with 10% TCA and reading wells at 560 nm.Viability and proliferation of PBMC (T cells) was quantified by Alamar Blue reduction for the SAg and BT systems. For PBMC viability (referred to as PBMC Cytotoxicity within the assay endpoint names), cells were plated (75,000/well in a 96-well plate) and then chemical samples added for 1 h before addition of activators, SEB and TSST-1 (20 ng/mL final concentration each). Cells were incubated for 90 h. Then, Alamar Blue (20 uL/well) (Invitrogen, Cat DAL1100) was added for 6 h, and the plates were read with a fluorescence microplate reader at 546/580 nm (excitation/emission). For PBMC proliferation, cells were plated and activated as above but incubated for only 16 h prior to addition of Alamar Blue. Plates were read after 6 h.
Structure (SMILES),outcome,AC50
CC1=NN(c2ccccc2)C(=O)C1,inactive,–
CCCCC(CC)C(=O)O (stereo not given),inactive,–
O=C1NS(=O)(=O)c2ccccc21,inactive,–
CCOC(=O)CN[C@@H](C(=O)N1CC[C@H]1C(=O)NCc1ccc(/C(N)=N/O)cc1)C1CCCCC1,inactive,–
CCCCCc1ccc(O)cc1,–,28.5 µM (active)
CN(CCO)S(=O)(=O)C(F)(F)C(F)(F)C(F)(F)C(F)(F)C(F)(F)C(F)(F)C(F)(F)C(F)(F)F,inactive,–
COCN(COC)c1nc(N(COC)COC)nc(N(COC)COC)n1,inactive,–
C=CC(C)(CCC=C(C)C)OC(C)=O (stereo not given),–,29.8 µM (active)
CCCCC(CC)C(=O)OCCOCCOCCOCCOC(=O)C(CC)CCCC (stereo not given),inactive,–
CN(Cc1cnc2nc(N)nc(N)c2n1)c1ccc(C(=O)N[C@@H](CCC(=O)O)C(=O)O)cc1,inactive,–
C=CC(=O)OCCC(F)(F)C(F)(F)C(F)(F)C(F)(F)C(F)(F)C(F)(F)C(F)(F)C(F)(F)F,inactive,–
O=C(CC(=O)C(F)(F)C(F)(F)C(F)(F)F)c1cccs1,inactive,–
O=C(CCCN1CCC(O)(c2ccc(Cl)cc2)CC1)c1ccc(F)cc1,inactive,–
CCCCCCCCCCCCOS(=O)(=O)O,–,33.6 µM (active)
CCCCCCCCCCCCCCC,inactive,–
Clc1ccc(Nc2nnc(Cc3ccncc3)c3ccccc23)cc1,inactive,–
Cc1ccc(N=Nc2c(O)ccc3ccccc23)c(C)c1,inactive,–
C=COC(=O)C(C)(C)CCCCCC,–,30.3 µM (active)
COc1cccc(O)c1,inactive,–
O=C1OC2(c3ccccc31)c1cc(I)c(O)c(I)c1Oc1c2cc(I)c(O)c1I,–,5.52 µM (active)

Structure (SMILES),outcome,AC50
Cc1cccc2c1ccc1ccccc12,inactive,–
O=C(NO)c1ccccc1,inactive,–
C[C@]12CC[C@@H]3c4ccc(O)cc4CC[C@H]3[C@@H]1C[C@@H](O)[C@@H]2O,inactive,–
CC(=O)Nc1ccc(O)cc1,inactive,–
CN(C)CCOC(c1ccccc1)c1ccccc1,inactive,–
O=P(O)(O)CCC(F)(F)C(F)(F)C(F)(F)C(F)(F)C(F)(F)C(F)(F)F,inactive,–
O=C(O)CCC(F)(F)C(F)(F)C(F)(F)C(F)(F)C(F)(F)C(F)(F)F,inactive,–
CS(=O)(=O)c1ccc([C@@H](CC2CCCC2)C(=O)Nc2cnccn2)cc1Cl,–,20 µM (active)
Oc1cc2ccccc2cc1O,inactive,–
Cc1ccc(C(=O)c2ccccc2)cc1,–,20 µM (active)
CCCCCCCCCCCCCCCCCC[N+](C)(C)Cc1ccccc1,–,0.636 µM (active)
Oc1c(Cl)cc(Cl)cc1Sc1cc(Cl)cc(Cl)c1O,–,1.23 µM (active) and 1.32 µM (active)
Oc1ccc(Cc2ccccc2O)cc1,inactive,–
O=C(O)C(F)(F)OC(F)(F)C(F)(F)OC(F)(F)C(F)(F)OC(F)(F)C(F)(F)C(F)(F)C(F)(F)F,–,11.4 µM (active)
O=C(c1ccccc1)c1ccccc1,inactive,–
NC(=NCCCCCCN=C(N)/N=C(\N)Nc1ccc(Cl)cc1)/N=C(\N)Nc1ccc(Cl)cc1,–,3.67 µM (active)
CC(C)(C)c1ccc(O)c(O)c1,inactive,–
CCCCC=O,inactive,–
O=P(O)(O)CCC(F)(F)C(F)(F)C(F)(F)C(F)(F)C(F)(F)C(F)(F)C(F)(F)C(F)(F)F,–,29.5 µM (active) and 18.4 µM (active)
CCCCc1oc2ccccc2c1C(=O)c1cc(I)c(OCCN(CC)CC)c(I)c1,–,4.81 µM (active)
